# Where “and” joins values, the source holds several entries; their conditions need not be identical. Identical values can stand only once. For some of these results: Entries with a potency or affinity are not part of this list. Calls of active or inactive are those of the source.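 How the source made its calls, unless noted: active means at least 20% inhibition of 6-phosphogluconate dehydrogenase activity; inactive means the rest.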
# Tests used:
# [1] = blockers of polyQ-driven CASP3 activation – cell-based (AID 1583); details: polyglutamine-induced caspase-3 activation, cell assay; stronger effect = higher value;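 tested at 10 µM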
# [2] = yeast 75Q aggregation reduction – 75Q-TubU reporter (AID 1593); details: Yeast 75Q polyglutamine aggregation reporter
# [3] = restoration of touch response, mutant HTT neurons – whole organism, C. elegans mechanosensory neurons, N-terminal huntingtin (AID 1599); details: C. elegans polyQ-huntingtin mechanosensory neurons, stronger effect = higher value
# [4] = blockers of cytochrome c efflux from mitochondria – biochemical, purified mitochondria (AID 1603); details: stronger effect = lower value;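 further: mouse liver mitochondria challenged with calcium chloride; signal normalized to the plate average as 100%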
# [5] = polyglutamine aggregate formation blockers (AID 1604); details: polyglutamine-induced protein aggregation inhibition assay; stronger effect = higher value; tested at 2.5 µM
# [6] = glutamate transport activators, MN-1 cells, MN-1 cell line (AID 1612); details: MN-1 motor neuron cells, stronger effect = higher value;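 further: tested at 1 µM final; 0% = mean of DMSO vehicle wells on each plate; positive means more glutamate uptake than control and negative means less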
# [7] = 75Q-TubH aggregate inhibition, S. cerevisiae, yeast (AID 1616); details: S. cerevisiae 75Q-TubH polyglutamine aggregation suppression; stronger effect = higher value
# [8] = P. berghei load reduction in hepatocytes – cell-based, HepG2, luciferase luminescence, HepG2 viability, primary screen (AID 624349; in the data active means parasite load remaining mostly below about 12%, no sharp cut-off; inactive means mostly above about 10%;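 further: 100% = mean of DMSO negative control wells on the same plate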); details: P. berghei liver stage in HepG2, luciferase luminescence, concentration not given here; parasite load remaining: stronger effect = lower value; viability: measured here: HepG2 viability without parasites
# [9] = target: 6-phosphogluconate dehydrogenase, decarboxylating (Homo sapiens) (UniProt P52209); assay: inhibition of human phosphogluconate dehydrogenase – biochemical, recombinant enzyme, NADPH absorbance, primary screen (AID 1159550); details: recombinant 6PGD, NADPH absorbance 341 nm; at 10 µM; stronger effect = higher value
# [10] = EMT-state selective cytotoxicity in co-culture – imaging, PC-3E GFP, TEM4-18 mCherry, primary screen (AID 1345086;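 active means compounds killing one labelled cell type while sparing the other, by normalised counts and ratio limits, not self-fluorescent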;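 on all read-outs here: cells exposed to compound for 72 h before imaging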;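 on red/green cell ratio (normalised): normalised mesenchymal count divided by normalised epithelial count so high means epithelial killing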); details: PC-3E GFP / TEM4-18 mCherry co-culture, imaging cell counts, at 1 µM; for red/green cell ratio (normalised): actives lie on both sides
# [11] = system: Aerobactin synthetase IucA (Klebsiella pneumoniae hvKP1); assay: IucA enzyme inhibition, primary screen, biochemical, Spectrum library (AID 1346200; call rule not given here;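 further: 100% = wells without compound and 0% = wells lacking enzyme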); details: malachite green pyrophosphate, A620, at 8 µM, stronger effect = lower value
# [12] = target: Mitogen-activated protein kinase 7 (Homo sapiens) (UniProt Q13164); assay: Gal4-ERK5 driven luciferase induction – cell-based, HTS, primary screen (AID 1508626;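 active means luciferase signal above three times the same-plate solvent-only control wells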;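 further: luciferase driven by Gal4-ERK5 fusion binding five Gal4 sites before minimal TATA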); details: HeLa Gal4-ERK5 transactivation, 18 h, at 5 µM, stronger effect = higher value
# [13] = GFP-Q80 aggregate reduction, neuronal-like cells, cell-based, NGF-treated PC12, GFPQ80 (AID 1614); details: PC12 NGF-treated GFP-polyQ80 inclusion reduction;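 further: lower means fewer inclusions and 0 means no inclusions at all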
# [14] = viability loss with induced miR-34 in A549 – imaging, A549 dox-inducible miR-34, nuclei and caspase counts, primary screen (AID 1347080;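 active means compounds whose cell count with miR-34 switched on is under 0.7 times the count with it off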); details: A549 miR-34 inducible, Hoechst nuclei count, 48 h
# [15] = target: NAD(+) hydrolase SARM1 (Homo sapiens) (UniProt Q6SZW1); assay: blocking NAD cleavage by SARM1 SAM-TIR – cell lysate, NAD-Glo luminescence (AID 1508614;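 active means compound whose remaining NAD level is above about 45 nM, limit read from the data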); details: SAM-TIR HEK293T lysate NADase, at 1 µM, stronger effect = higher value
# [16] = compounds altering circadian rhythm period length – cell-based, LOPAC library, luminescence reporter (AID 2774; call rule not given here;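 further: values are relative to mean of DMSO wells on each plate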); details: circadian reporter cells, at 7 µM, actives lie on both sides
# [17] = system: Hepatitis C virus NS3 helicase; assay: blockers of NS3h binding to ssDNA – biochemical, fluorescence polarization, LOPAC1280 library, primary screen (AID 687035; in the data active means inhibition above about 37%); details: Purified HCV NS3 helicase, Cy5-dT15 ssDNA binding fluorescence polarization; stronger effect = higher value; concentration not given here
# [18] = galactose survival enhancers in mitochondrial complex I cybrids – cell-based, galactose medium, ATP luminescence, primary screen (AID 1645843;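 active means z-score of at least 1.8 in each of two replicates, scored against plate mean and spread of sample wells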;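 further: positive z means more ATP and so rescue of galactose-driven cybrid death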); details: complex I mutant cybrid cells, 72 h, stronger effect = higher value
# [19] = measured here: epithelial PC-3E GFP cell survival
# [20] = measured here: mesenchymal TEM4-18 mCherry cell survival
# [21] = measured here: relative caspase fold change +Dox/-Dox
# [22] = measured here: total cells with miR-34 induction, stronger effect = lower value
# [23] = measured here: total cells without miR-34 induction
# Sequence of Mitogen-activated protein kinase 7 (Homo sapiens) (Q13164 whole entry, looked up, the tested form may be a part): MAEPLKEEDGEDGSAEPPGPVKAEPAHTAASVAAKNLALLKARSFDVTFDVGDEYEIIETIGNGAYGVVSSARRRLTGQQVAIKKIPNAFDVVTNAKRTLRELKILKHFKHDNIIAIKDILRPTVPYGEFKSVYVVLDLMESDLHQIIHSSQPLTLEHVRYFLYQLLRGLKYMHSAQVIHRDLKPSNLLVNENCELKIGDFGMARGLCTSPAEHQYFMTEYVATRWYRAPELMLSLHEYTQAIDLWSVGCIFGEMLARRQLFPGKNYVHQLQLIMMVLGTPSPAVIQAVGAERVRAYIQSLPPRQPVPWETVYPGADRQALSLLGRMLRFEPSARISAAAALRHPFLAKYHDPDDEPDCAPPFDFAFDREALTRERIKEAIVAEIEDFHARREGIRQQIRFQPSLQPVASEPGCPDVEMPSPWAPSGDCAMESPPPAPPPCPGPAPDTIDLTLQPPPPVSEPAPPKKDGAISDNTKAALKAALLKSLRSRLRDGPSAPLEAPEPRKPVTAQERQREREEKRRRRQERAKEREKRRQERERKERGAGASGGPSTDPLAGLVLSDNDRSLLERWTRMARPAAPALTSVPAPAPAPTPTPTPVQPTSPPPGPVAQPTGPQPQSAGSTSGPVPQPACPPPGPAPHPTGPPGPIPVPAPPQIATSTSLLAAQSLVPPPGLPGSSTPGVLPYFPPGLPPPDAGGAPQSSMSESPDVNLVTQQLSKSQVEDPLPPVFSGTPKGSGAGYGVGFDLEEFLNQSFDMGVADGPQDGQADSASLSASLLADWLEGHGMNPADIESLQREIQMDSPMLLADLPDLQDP
# Sequence of NAD(+) hydrolase SARM1 (Homo sapiens) (Q6SZW1 whole entry, looked up): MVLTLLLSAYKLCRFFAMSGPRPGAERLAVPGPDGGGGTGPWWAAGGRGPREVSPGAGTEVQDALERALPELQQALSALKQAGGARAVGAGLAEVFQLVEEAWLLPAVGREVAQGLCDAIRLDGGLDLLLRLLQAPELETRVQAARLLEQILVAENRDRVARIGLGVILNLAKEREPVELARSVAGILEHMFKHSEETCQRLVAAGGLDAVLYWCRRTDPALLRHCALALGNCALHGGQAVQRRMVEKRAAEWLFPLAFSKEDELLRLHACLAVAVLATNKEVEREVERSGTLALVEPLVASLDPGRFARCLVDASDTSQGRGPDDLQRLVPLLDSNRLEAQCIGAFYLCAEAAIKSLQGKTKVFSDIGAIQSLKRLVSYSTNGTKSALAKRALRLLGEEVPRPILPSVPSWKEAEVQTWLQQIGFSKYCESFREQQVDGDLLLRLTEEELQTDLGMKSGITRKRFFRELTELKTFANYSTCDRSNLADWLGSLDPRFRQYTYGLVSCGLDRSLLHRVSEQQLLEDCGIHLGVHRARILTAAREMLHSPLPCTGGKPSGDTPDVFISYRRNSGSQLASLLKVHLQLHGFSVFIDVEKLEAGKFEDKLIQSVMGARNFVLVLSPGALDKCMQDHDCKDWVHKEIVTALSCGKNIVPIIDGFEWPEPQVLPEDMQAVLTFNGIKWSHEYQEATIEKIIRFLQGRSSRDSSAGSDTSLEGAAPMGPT
# Sequence of 6-phosphogluconate dehydrogenase, decarboxylating (Homo sapiens) (P52209 whole entry, looked up): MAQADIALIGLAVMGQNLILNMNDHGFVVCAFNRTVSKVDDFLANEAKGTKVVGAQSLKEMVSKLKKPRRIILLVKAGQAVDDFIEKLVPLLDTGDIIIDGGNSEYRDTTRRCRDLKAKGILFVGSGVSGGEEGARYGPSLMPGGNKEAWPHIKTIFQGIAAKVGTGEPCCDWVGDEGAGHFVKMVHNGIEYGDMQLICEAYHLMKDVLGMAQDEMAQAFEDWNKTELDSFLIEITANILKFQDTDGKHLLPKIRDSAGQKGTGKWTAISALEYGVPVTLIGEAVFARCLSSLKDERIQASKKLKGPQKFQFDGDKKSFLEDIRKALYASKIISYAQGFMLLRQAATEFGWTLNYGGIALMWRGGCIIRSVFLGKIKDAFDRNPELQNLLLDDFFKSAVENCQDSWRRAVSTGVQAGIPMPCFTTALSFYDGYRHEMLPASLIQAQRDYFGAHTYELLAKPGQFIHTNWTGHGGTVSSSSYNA
smiles,measurement,setting,value
c1ccc(N=Nc2ccccc2)cc1,inhibition,[1],-11.7%
same,score,[2],0.28
same,rescue above control,[3],6.73
same,cytochrome c release ratio,[4],0.73
same,inhibition of aggregation,[5],88.8%
same,glutamate uptake change,[6],-16%
same,aggregation suppression score,[7],0.313
same,parasite load remaining,[8],103% (inactive)
same,viability,[8],66.9%
same,inhibition,[9],14.4% (inactive)
same,red/green cell ratio (normalised),[10],0.85 (inactive)
same,normalised cell number,[10]; [19],1.3
same,normalised cell number,[10]; [20],1.1
same,activity remaining,[11],103% (inactive)
same,luciferase signal,[12],40 AU (inactive)
C[C@@H]([C@H](O)c1ccccc1)N(C)C,inhibition,[1],-9.65%
same,score,[2],1.49
same,rescue above control,[3],-3.5
same,cytochrome c release ratio,[4],0.95
same,inhibition of aggregation,[5],81%
same,glutamate uptake change,[6],13.8%
same,inclusion score,[13],2
same,aggregation suppression score,[7],1.19
same,inhibition,[9],4.3% (inactive)
same,red/green cell ratio (normalised),[10],0.91 (inactive)
same,normalised cell number,[10]; [19],1.19
same,normalised cell number,[10]; [20],1.09
same,fold change,[14]; stronger effect = lower value,0.94 (inactive)
same,fold change,[14]; [21],0.912
same,cell count,[14]; [22],8870
same,cell count,[14]; [23],9440
same,remaining NAD,[15],10 nM (inactive)
same,luciferase signal,[12],108 AU (inactive)
CCCCOC(=O)c1ccccc1C(=O)OCCCC,parasite load remaining,[8],68.9% (inactive)
same,viability,[8],91.7%
same,inhibition,[9],4.37% (inactive)
same,red/green cell ratio (normalised),[10],1.22 (inactive)
same,normalised cell number,[10]; [19],0.78
same,normalised cell number,[10]; [20],0.95
same,fold change,[14]; stronger effect = lower value,0.891 (inactive)
same,fold change,[14]; [21],1.43
same,cell count,[14]; [22],10600
same,cell count,[14]; [23],11900
same,remaining NAD,[15],10 nM (inactive)
same,luciferase signal,[12],76 AU (inactive)
CC(C)(O)[C@@H]1[C@H]2OC(=O)[C@@H]1[C@]1(O)C[C@H]3O[C@]34C(=O)O[C@H]2[C@]14C,inhibition,[1],-16.4%
same,score,[2],1.49
same,rescue above control,[3],8.41
same,cytochrome c release ratio,[4],0.87
same,inhibition of aggregation,[5],51%
same,glutamate uptake change,[6],14.8%
same,inclusion score,[13],2
same,aggregation suppression score,[7],1.53
same,parasite load remaining,[8],79% (inactive)
same,viability,[8],91.4%
same,inhibition,[9],6.64% (inactive)
same,red/green cell ratio (normalised),[10],0.89 (inactive)
same,normalised cell number,[10]; [19],1.1
same,normalised cell number,[10]; [20],0.99
same,activity remaining,[11],107% (inactive)
same,luciferase signal,[12],84 AU (inactive)
NC(=NCCC[C@H](N)C(=O)O)N[N+](=O)[O-],inhibition,[1],-12.4% and -12.2%
same,score,[2],0.79 and 1.25
same,rescue above control,[3],-0.39 and 5.97
same,cytochrome c release ratio,[4],0.94 and 0.84
same,inhibition of aggregation,[5],34.7% and 12.9%
same,glutamate uptake change,[6],19.3% and -1.48%
same,inclusion score,[13],2
same,aggregation suppression score,[7],1.04 and 1.38
same,period change,[16],0.04 h (inactive)
same,parasite load remaining,[8],100% (inactive)
same,viability,[8],68.5%
same,inhibition,[17],-2% (inactive)
same,inhibition,[9],3.83% (inactive)
same,activity remaining,[11],121% (inactive)
same,fold change,[14]; stronger effect = lower value,1.02 (inactive)
same,fold change,[14]; [21],0.79
same,cell count,[14]; [22],10000
same,cell count,[14]; [23],9830
same,luciferase signal,[12],44 AU (inactive)
same,z-score,[18],0.525 (inactive)
O=C1CCO1,inhibition,[1],12.7%
same,score,[2],1.2
same,rescue above control,[3],11.7
same,cytochrome c release ratio,[4],1.11
same,inhibition of aggregation,[5],22.4%
same,glutamate uptake change,[6],5.98%
same,inclusion score,[13],2
same,aggregation suppression score,[7],1.23
same,parasite load remaining,[8],165% (inactive) and 39.1% (inactive)
same,viability,[8],91.2% and 89.3%
same,inhibition,[9],-4.86% (inactive)
same,red/green cell ratio (normalised),[10],1.22 (inactive)
same,normalised cell number,[10]; [19],0.9
same,normalised cell number,[10]; [20],1.09
same,fold change,[14]; stronger effect = lower value,0.872 (inactive)
same,fold change,[14]; [21],2.98
same,cell count,[14]; [22],11800
same,cell count,[14]; [23],13500
same,remaining NAD,[15],10 nM (inactive)
same,luciferase signal,[12],100 AU (inactive)
C=CCc1ccc2c(c1)OCO2,inhibition,[1],-35.5%
same,score,[2],0.7
same,rescue above control,[3],-4.01
same,cytochrome c release ratio,[4],0.78
same,inhibition of aggregation,[5],27.9%
same,glutamate uptake change,[6],1.11%
same,aggregation suppression score,[7],0.706
same,parasite load remaining,[8],147% (inactive)
same,viability,[8],87.4%
same,inhibition,[9],7.49% (inactive)
same,red/green cell ratio (normalised),[10],0.79 (inactive)
same,normalised cell number,[10]; [19],1.31
same,normalised cell number,[10]; [20],1.03
same,activity remaining,[11],124% (inactive)
same,luciferase signal,[12],40 AU (inactive)
COC(=O)/C(C)=C\CC12OC(C)(C)C3CC(C=C4C(=O)c5c(OC)c6c(c(CC=C(C)C)c5OC431)OC(C)(CCC=C(C)C)C=C6)C2=O (stereo not drawn),inhibition,[9],-0.84% (inactive)
same,activity remaining,[11],98.7% (inactive)

# Source: PubChem BioAssay
